We go through 18 molecules from PubChem BioAssay (Tox21).

Each structure is given as a SMILES string. Results filed as inconclusive are left out. Calls of active or inactive are those of the source. Unless noted, calls follow the shape of the dose curve; as a rule, active = well fitted curve in the direction sought with a large enough effect in the repeat runs; inconclusive = weak or mixed curves; inactive = no such curve, though single readings can be large; an effect the other way counts as inactive or inconclusive.

Experiment [1] is described as follows: qHTS assay to identify small molecule antagonists of the thyroid receptor (TR) signaling pathway - cell viability counter screen (AID 743064). Also: nearly all actives have a fitted effect of over 50% in size. Also: potency is read from the fitted curve at half-maximal effect. The method, boiled down:
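GH3.TRE-Luc rat pituitary cells carrying a TRE-luciferase reporter were treated with compound plus 1 nM T3 (final) for 23.5 h at 37 °C. Viability was then read in the same wells by CellTiter-Fluor fluorescence after a further 30 min.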
(In qHTS, concentration-response curves come from the screen itself.)

A short description of experiment [2]: qHTS assay to identify small molecule antagonists of the thyroid receptor (TR) signaling pathway (AID 743065). Also: nearly all actives have a fitted effect of over 55% in size. Also: potency is read from the fitted curve at half-maximal effect. A digest of the protocol: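 Antagonism measured as loss of luciferase signal in GH3 cells stably carrying a TRE-luciferase reporter, co-treated with compound and T3 (1 nM final) for 23.5 h at 37 C. Viability was read in the same well by CellTiter-Fluor.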

Experiment [3] has as its system thyroid hormone receptor (rat, GH3 cells). The experiment is described as follows: qHTS assay to identify small molecule agonists of the thyroid receptor (TR) signaling pathway (AID 743066; calls by dose curve).
For experiment [4], the target named is Estrogen receptor (Homo sapiens) (UniProt P03372). The experiment is described as follows: qHTS assay to identify small molecule antagonists of the estrogen receptor alpha (ER-alpha) signaling pathway (AID 743069; active = well fitted curve in the direction sought with a large enough effect in the signal ratio in the repeat runs, not every such curve was filed as active; the % refers to the signal ratio). The method, boiled down: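 Antagonist mode: compounds in DMSO were co-added with 17beta-estradiol to ER-alpha-bla HEK293 cells (2% charcoal-stripped serum) and left 18 h at 37C. Reporter inhibition was measured as FRET fluorescence after 2 h LiveBLAzer substrate at room temperature.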
Estrogen receptor (Homo sapiens), sequence (P03372 whole entry, looked up): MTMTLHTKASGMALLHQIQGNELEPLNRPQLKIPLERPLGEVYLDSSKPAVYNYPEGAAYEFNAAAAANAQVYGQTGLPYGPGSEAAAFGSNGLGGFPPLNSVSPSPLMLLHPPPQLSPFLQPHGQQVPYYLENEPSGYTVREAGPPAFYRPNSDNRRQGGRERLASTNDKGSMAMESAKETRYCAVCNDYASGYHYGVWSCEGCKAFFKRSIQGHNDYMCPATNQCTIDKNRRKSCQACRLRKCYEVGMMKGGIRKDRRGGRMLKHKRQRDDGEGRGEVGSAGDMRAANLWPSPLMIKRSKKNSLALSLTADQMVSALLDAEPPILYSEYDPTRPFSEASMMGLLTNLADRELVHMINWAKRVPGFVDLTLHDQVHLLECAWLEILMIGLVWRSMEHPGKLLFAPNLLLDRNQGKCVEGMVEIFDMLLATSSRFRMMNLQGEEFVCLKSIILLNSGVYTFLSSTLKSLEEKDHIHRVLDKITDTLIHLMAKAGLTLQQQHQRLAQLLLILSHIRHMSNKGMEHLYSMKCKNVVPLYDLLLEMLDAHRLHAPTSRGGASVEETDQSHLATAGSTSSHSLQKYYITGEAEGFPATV

Experiment [5] is described as follows: qHTS assay to identify small molecule antagonists of the estrogen receptor alpha (ER-alpha) signaling pathway - cell viability counter screen (AID 743074; calls by dose curve;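 also: HEK293 cells carrying ER-alpha-UAS-bla reporter stimulated with 17beta-estradiol; nearly all actives have a fitted effect of over 45% in size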).
In experiment [6] the target is Estrogen receptor (Homo sapiens) (UniProt P03372). The experiment is described as follows: qHTS assay to identify small molecule agonists of the estrogen receptor alpha (ER-alpha) signaling pathway (AID 743075; calls by dose curve;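 also: HEK293 GripTite cells with ER-alpha and UAS-driven beta-lactamase reporter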; also: potency is read from the fitted curve at half-maximal effect).
For experiment [7] the target is unchanged. The experiment is described as follows: qHTS assay to identify small molecule agonists of the estrogen receptor alpha (ER-alpha) signaling pathway using the BG1 cell line (AID 743079). Also: nearly all actives have a fitted effect of over 20% in size. Also: potency is read from the fitted curve at half-maximal effect. The following applies: BG1Luc4E2 cells, ERE-luciferase agonist, 22 h; activation: at 70.3 µM (top of the series).
The target of the next experiment is Aromatase (Homo sapiens) (UniProt P11511). Kind of experiment: qHTS assay to identify aromatase inhibitors (AID 743083). Also: nearly all actives have a fitted effect of over 55% in size. Also: potency is read from the fitted curve at half-maximal effect.
Aromatase (Homo sapiens), sequence (P11511 whole entry, looked up): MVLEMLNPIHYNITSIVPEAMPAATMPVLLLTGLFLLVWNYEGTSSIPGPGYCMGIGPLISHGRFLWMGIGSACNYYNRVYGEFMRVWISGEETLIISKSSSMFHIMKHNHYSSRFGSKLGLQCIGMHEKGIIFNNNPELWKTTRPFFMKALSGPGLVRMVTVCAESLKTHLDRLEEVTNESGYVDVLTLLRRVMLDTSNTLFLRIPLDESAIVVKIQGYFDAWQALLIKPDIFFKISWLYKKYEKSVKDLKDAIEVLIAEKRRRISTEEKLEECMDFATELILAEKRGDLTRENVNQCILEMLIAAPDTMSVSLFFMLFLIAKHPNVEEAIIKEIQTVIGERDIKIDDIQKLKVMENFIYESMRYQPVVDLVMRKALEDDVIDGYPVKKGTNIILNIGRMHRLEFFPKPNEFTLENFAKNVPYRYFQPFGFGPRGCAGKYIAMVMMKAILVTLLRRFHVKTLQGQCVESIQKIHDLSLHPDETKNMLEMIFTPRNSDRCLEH
A short description of experiment [8]: qHTS assay to identify small molecule antagonists of the estrogen receptor alpha (ER-alpha) signaling pathway using the BG1 cell line - cell viability counter screen (AID 743081).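 Also: compound given together with 17beta-estradiol as the ER stimulus; nearly all actives have a fitted effect of over 45% in size.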 Also: potency is read from the fitted curve at half-maximal effect.
Experiment [9] can be described thus: qHTS assay to identify small molecule antagonists of the estrogen receptor alpha (ER-alpha) signaling pathway using the BG1 cell line (AID 743080; calls by dose curve;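 also: BG1 cells stimulated with 17beta-estradiol alongside compound; nearly all actives have a fitted effect of over 25% in size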). A digest of the protocol:
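Luciferase inhibition measured with ONE-Glo after 30 min at RT in BG1Luc4E2 cells given test compounds and 17beta-estradiol for 21.5 h at 37 C; CellTiter-Fluor viability read in the same wells beforehand.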
% is scaled to controls: 0 for no effect and ±100 for the full control effect.

Regarding `CS(=O)(=O)NC(=O)CCC/C=C\C[C@H]1C(=O)C[C@@H](O)[C@@H]1/C=C/[C@H](O)COc1ccccc1`, the Potency entry in [1], in experiment [2], in experiment [3], in experiment [4], in experiment [5] and in experiment [6] was “inactive” each time. Also, the Potency result (in [7]; with Aromatase (Homo sapiens)) was “inactive” each time.

As for `CC[C@H]1OC(=O)[C@H](C)[C@@H](O[C@H]2C[C@@](C)(OC)[C@@H](O)[C@H](C)O2)[C@H](C)[C@@H](O[C@@H]2O[C@H](C)C[C@H](N(C)C)[C@H]2O)[C@](C)(O)C[C@@H](C)[C@@H]2N[C@@H](COCCOC)O[C@@H]([C@H]2C)[C@]1(C)O`, the Potency entry in experiment [1], in experiment [2], in [3], in experiment [4], in [5] and in [6] was “inactive” in each case. The Potency entry (in experiment [7]; in experiment [8]; with Aromatase (Homo sapiens)) was “inactive” in each case.

For the molecule `CC(C)[C@@H](N)C(=O)O`, the Potency result in experiment [1], in [2], in experiment [3], in [4], in [5] and in [6] was “inactive” each time. Also, the Potency result (in experiment [7]; in experiment [8]; in the experiment with Aromatase (Homo sapiens)) was “inactive” in each case.

With `CC(C)[C@@H]1CC[C@@H](C)C[C@H]1OC(=O)c1ccccc1O`, the Potency entry in [1], in experiment [2], in experiment [3], in experiment [4], in experiment [5] and in experiment [6] was “inactive” in each case. The Potency result (in experiment [7]; in the experiment with Aromatase (Homo sapiens)) was “inactive” each time.

As for `C[Se]CCC(N)C(=O)O` (configuration not stated), the Potency result in experiment [1], in [2], in experiment [3], in experiment [4], in experiment [5] and in [6] was “inactive” each time. The Potency entry (in [7]; in [8]; with Aromatase (Homo sapiens)) was “inactive” each time.

On to `NC(=O)Oc1ccc(Cc2ccccc2)cc1`, for which the Potency result in experiment [1], in experiment [2], in [3], in experiment [4], in experiment [5] and in [8] was “inactive” in each case. In the experiment with Aromatase (Homo sapiens), the Potency result is “inactive”. In addition, the Potency is 26.8 µM [activator] (active) in experiment [6] and 21.1 µM (active) in experiment [7].

For `O=C(c1cc2ccccc2o1)N1CCN(Cc2ccccc2)CC1`, the Potency entry in experiment [1], in [2], in experiment [3], in experiment [4], in [5] and in experiment [6] was “inactive” each time. In addition, the Potency entry (in experiment [7]; in experiment [8]; with Aromatase (Homo sapiens)) was “inactive” throughout.

As for `CCN(CC)CCOc1ccc2nc(N(C)C)sc2c1`, the Potency result in [1], in [2], in [3], in experiment [4], in experiment [5] and in [6] was “inactive” in each case. Further, the Potency entry (in experiment [8]; in the experiment with Aromatase (Homo sapiens)) was “inactive” throughout. Moreover, the Potency in [7] is 26.6 µM (active).

Consider `CC(=O)O[C@H]1C(=O)[C@@]2(C)[C@H]([C@H](OC(=O)c3ccccc3)[C@]3(O)C[C@H](OC(=O)[C@H](O)[C@@H](NC(=O)c4ccccc4)c4ccccc4)C(C)=C1C3(C)C)[C@]1(OC(C)=O)CO[C@@H]1C[C@@H]2O`, for which the Potency in experiment [1] is 0.266 µM (active); in [2], 0.133 µM (active). The Potency entry (in experiment [3]; in experiment [4]; in [5]; in experiment [6]; with Aromatase (Homo sapiens)) was “inactive” throughout.

`O=C(O)CCC/C=C\C[C@@H]1[C@@H](/C=C/[C@@H](O)COc2cccc(C(F)(F)F)c2)[C@H](O)C[C@@H]1O`: the Potency entry in experiment [1], in [2], in experiment [3], in [4], in experiment [5] and in experiment [8] was “inactive” in each case. Further, the Potency result with Aromatase (Homo sapiens) is “inactive”. Moreover, the activation in experiment [7] was 49.9% (active).

With `C=C[C@]1(C)C[C@@H](OC(=O)CSC(C)(C)CNC(=O)[C@H](N)C(C)C)[C@]2(C)[C@H](C)CC[C@]3(CCC(=O)[C@H]32)[C@@H](C)[C@@H]1O`, the Potency in [1] is 2.66 µM (active); in experiment [2], 13.3 µM (active); in experiment [8], 5.96 µM (active); with Aromatase (Homo sapiens) it was 21.1 µM (active). For the same molecule, the Potency result in [3], in experiment [4], in [5] and in experiment [6] was “inactive” each time.

As to `NC(Cc1ccccc1)C(=O)O` (configuration not stated), the Potency entry in [1], in experiment [2], in experiment [3], in [4], in experiment [5] and in experiment [6] was “inactive” throughout. Moreover, the Potency result (in experiment [9]; in experiment [8]; in the experiment with Aromatase (Homo sapiens)) was “inactive” throughout.

Turning to `O=C(Nc1ccc(O)cc1)c1ccccc1O`, the Potency result in experiment [1], in experiment [2], in experiment [3], in experiment [4], in [5] and in [6] was “inactive” each time. Also, the Potency result (in experiment [8]; with Aromatase (Homo sapiens)) was “inactive” in each case. The Potency in experiment [7] was 13.3 µM (active).

Turning to `Nc1ccn(C[C@@H](CO)OCP(=O)(O)O)c(=O)n1`, the Potency result in experiment [1], in experiment [2], in experiment [3], in experiment [4], in experiment [5] and in experiment [9] was “inactive” in each case. In addition, the Potency result with Aromatase (Homo sapiens) was “inactive”.

As to `O=C(O)CCC/C=C\C[C@@H]1[C@@H](/C=C/[C@@H](O)COc2cccc(Cl)c2)[C@H](O)C[C@@H]1O`, the Potency result in [1], in experiment [2], in [3], in experiment [4], in experiment [5] and in [6] was “inactive” each time. Moreover, the Potency entry (in [7]; in experiment [8]; with Aromatase (Homo sapiens)) was “inactive” in each case.

`CCN(CC)c1ccc(N=Nc2ccc(S(=O)(=O)N(C)C)cc2)c(S(=O)(=O)NCC[n+]2ccccc2)c1`: the Potency result in experiment [1], in experiment [2], in [3], in [4], in experiment [5] and in [6] was “inactive” throughout. Besides, the Potency entry (in experiment [9]; with Aromatase (Homo sapiens)) was “inactive” in each case.

For the molecule `OC(CN1CCCCC1)c1cc(-c2ccccc2)on1` (configuration not stated), the Potency entry in [1], in experiment [2], in experiment [3], in [4], in experiment [5] and in [6] was “inactive” in each case. Also, the Potency result (in experiment [8]; with Aromatase (Homo sapiens)) was “inactive” throughout. Moreover, in [7], the Potency was 23.7 µM (active).

For `O=S(=O)(O)c1cc(O)c2c(N=Nc3ccc(Nc4ccccc4)c4c(S(=O)(=O)O)cccc34)cc(S(=O)(=O)O)cc2c1`, the Potency in [1] is 26.6 µM (active); in [2], 23.7 µM (active); in experiment [8] it was 15 µM (active); in the experiment with Aromatase (Homo sapiens), 23.7 µM (active). Further, the Potency entry in experiment [3], in experiment [4], in experiment [5] and in experiment [6] was “inactive” in each case.
